Assay results: ChEMBL document CHEMBL1961873, “Compounds: GSK PKIS; Assays: Nanosyn kinase panel” (2012)

molecular target: Casein kinase I isoform alpha (Homo sapiens) (UniProt P48729); conditions: at 0.1 µM
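Note: values are the mean percent inhibition of CK1a, averaged over measurements.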

Sequence of Casein kinase I isoform alpha (Homo sapiens) (P48729 2-337 limits assumed): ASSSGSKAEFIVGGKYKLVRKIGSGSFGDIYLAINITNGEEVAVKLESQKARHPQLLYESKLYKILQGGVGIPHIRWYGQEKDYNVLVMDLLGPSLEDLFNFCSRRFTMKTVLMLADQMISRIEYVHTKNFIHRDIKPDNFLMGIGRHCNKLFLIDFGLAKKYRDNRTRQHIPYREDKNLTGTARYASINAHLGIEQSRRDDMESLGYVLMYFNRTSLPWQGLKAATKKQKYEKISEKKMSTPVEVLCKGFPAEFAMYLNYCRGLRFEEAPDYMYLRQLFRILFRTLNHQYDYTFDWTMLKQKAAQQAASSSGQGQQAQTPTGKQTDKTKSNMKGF

Structure (SMILES)	inhibition [%]
CCCN(CCS(C)(=O)=O)Cc1ccc(-c2ccc3ncnc(Nc4ccc(OCc5cccc(F)c5)c(Cl)c4)c3c2)o1	1.49
CCn1c(-c2nonc2N)nc2c(C#CC(C)(C)O)ncc(OC3CCNCC3)c21	2.3
CCn1c(-c2nonc2N)nc2c(C#CC(C)(C)O)nc(OC[C@H](N)c3ccccc3)cc21	2.03
CC(=O)Nc1cccc(C#Cc2cncnc2Nc2ccc(OCc3cccc(F)c3)c(Cl)c2)c1	-1.79
Cc1ccc(O)cc1Nc1ccnc2cc(-c3ccccn3)ccc12	3.78
CCn1c(-c2nonc2N)nc2cnc(Oc3cccc(NC(=O)c4ccc(N(C)C)cc4)c3)cc21	2.09
NC(=O)c1sc(-n2cnc3ccc(C(F)(F)F)cc32)cc1OCc1ccccc1Br	0.93
CCc1nn2ncccc2c1-c1ccnc(NC2CC2)n1	4.3
N#Cc1c(NC(=O)CN2CCOCC2)sc2c1CCCC2	6.79
CN(C)CCOc1ccc(-c2nc(-c3ccncc3)c(-c3ccc4c(c3)CC/C4=N\O)[nH]2)cc1	3.41
CCOc1ccc2c(-c3ccnc(Nc4cccc(C(F)(F)F)c4)n3)cnn2n1	0.42
COc1cccc(-c2c[nH]c3c(N/N=C/c4ccncc4)ncnc23)c1	5.65
c1cc(-c2cnn3nc(N4CCOCC4)ccc23)nc(NC2CC2)n1	5.43
CNC(=O)c1cncc(/C=C/c2ccccc2Cl)c1	0.76
c1ccc(-c2nc3n(c2-c2ccc4c(c2)OCO4)CCC3)nc1	22.2
Fc1cccc(COc2ccc(Nc3ncnc4sc(-c5ccco5)cc34)cc2Cl)c1	3.24
